# Screens (PubChem)
# Compounds with a hit are over-represented: about 10% of the library has one in this group of screens.
# HPGD block: HPGD (human) dehydrogenase inhibition; P15428; purified HPGD, NADH fluorescence kinetic, PGE2 substrate; Potency, µM, for inactives: at the highest dose activity change, negative = inhibition, hits mostly inhibitors; 150,000 compounds, 4.3% hits; also: potency is read from the fitted curve at half-maximal effect
#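 20 nM HPGD preincubated 15 min at room temperature with compound in 50 mM Tris-HCl pH 8, 0.01% Tween 20. Started with 1 mM NAD+ and 30 uM prostaglandin E2; NADH fluorescence (360/450 nm) read 5 times over 30-s intervals, last minus first.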
# ALDH1A1 inh: blocks purified human ALDH1A1 activity; P00352; Purified ALDH1A1, NADH fluorescence, propionaldehyde substrate; Potency, µM (highest dose often 75.3 µM), inactives show at the top dose activity, negative = inhibition, hits mostly inhibitors; 220,000 compounds, 7.3% hits; AID 1030;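 also: potency is read from the fitted curve at half-maximal effect; plate controls were no enzyme wells and a reference inhibitor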
# Target sequence (P00352 whole entry, looked up): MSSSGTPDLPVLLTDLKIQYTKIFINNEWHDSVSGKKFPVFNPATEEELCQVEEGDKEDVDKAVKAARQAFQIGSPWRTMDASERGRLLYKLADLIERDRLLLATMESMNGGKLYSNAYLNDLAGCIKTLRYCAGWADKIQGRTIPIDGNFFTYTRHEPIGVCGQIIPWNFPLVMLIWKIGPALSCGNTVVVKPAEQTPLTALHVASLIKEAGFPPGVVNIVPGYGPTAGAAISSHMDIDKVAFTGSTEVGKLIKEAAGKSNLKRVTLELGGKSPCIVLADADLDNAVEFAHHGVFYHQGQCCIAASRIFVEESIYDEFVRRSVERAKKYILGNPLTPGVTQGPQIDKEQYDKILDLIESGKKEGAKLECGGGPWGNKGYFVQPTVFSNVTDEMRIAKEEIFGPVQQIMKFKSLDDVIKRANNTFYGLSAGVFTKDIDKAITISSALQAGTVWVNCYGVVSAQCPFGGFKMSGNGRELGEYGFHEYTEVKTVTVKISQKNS
# LMNA splice mod: LMNA splicing modulation; HeLa LMNA splicing GFP/RFP minigene ratio, 48 h; Potency, µM (series often up to 46.1 µM), inactives show top-dose ratio change, negative = inhibition, most hits filed as inhibitors; 200,000 compounds, 0.01% hits; AID 1487; active = well fitted inhibition curve with a large enough effect in the signal ratio, with a control signal flat, not every such curve was filed as active; inconclusive = small, poorly fitted or top-dose-only effect, or effect the other way, or a change in a side signal; the % refers to the signal ratio; also: potency is read from the fitted curve at half-maximal effect
#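 S3 HeLa cells stably expressing lamin A-EGFP splicing minigene plus DsRed2, 600 cells/well, 48 h compound exposure at 37C. Laser-scanning cytometry; analysed as GFP (500-530 nm)/RFP (575-640 nm) total intensity ratio; 0.5% DMSO vehicle.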
# PNC inhibitor: perinucleolar compartment assembly inhibition | PC3M PTB-GFP, PNC prevalence imaging, 16 h; hits give low values | activity change (PNC), negative = inhibition, % at 10 µM | 140,000 compounds, 3.1% hits | AID 2417;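 active = readout at or below -70, meaning at least 70% loss of cells showing the perinucleolar compartment, a nuclear body marking cancer cells; inconclusive = readout between -30 and a set limit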;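 also: plate controls were DMSO wells for no effect and camptothecin positive control wells for full effect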
#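 Read-out is percentage of cells bearing a perinucleolar compartment, from automated 20x imaging of fixed, Hoechst-stained PC3M PTB-GFP cells. Cells were seeded 4 h, then exposed 16 h to compound (23 nl of library stock) in duplicate plates.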
# 12-hLO inh: 12-hLO (ALOX12) enzyme inhibition; P18054; purified 12-hLO, xylenol orange hydroperoxide absorbance; Potency, µM (titrated, usually from 57.1 µM), inactives show at the highest dose activity change, negative = inhibition, actives largely listed as inhibitors; 150,000 compounds, 0.12% hits; active = well fitted inhibition curve with a large enough effect; inconclusive = small, poorly fitted or top-dose-only effect; also: potency is read from the fitted curve at half-maximal effect; nearly all actives have a fitted effect of over 55% in size
#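 Hydroperoxide output read as Fe(III)-xylenol orange absorbance, 573-to-405 nm ratio, after 30 min reaction with 40 uM arachidonic acid. Enzyme: 150 nM purified human 12hLO, 15 min compound preincubation; 25 mM Hepes pH 7.0, room temperature.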
# Starred values were filed as active, the others as inactive; ? = inconclusive; . = no result given; [ ] = remark or other dose. Unless noted, calls follow the shape of the dose curve; as a rule, active = well fitted inhibition curve with a large enough effect (not every such curve was filed as active); inconclusive = small, poorly fitted or top-dose-only effect, or another doubt; inactive = no such curve, though single readings can be large or run the other way. Unless noted, % is scaled to controls: 0 for no effect and ±100 for the full control effect.
SMILES,HPGD block,ALDH1A1 inh,LMNA splice mod,PNC inhibitor,12-hLO inh
CCC(=O)NNC(=O)CCC(=O)Nc1cccc(Cl)c1C,.,8%,?,.,.
C=CCN1CCN(C(c2cc(OC)ccc2OC)c2nnnn2CC2CCCO2)CC1 (configuration not stated),-12%,28µM*,9%,?,1%
COc1cccc(C(=O)Nc2ccc3c(c2)C(=O)c2ccccc2C3=O)c1,-20%,-5%,-2%,?,0%
Cc1ccc(S(=O)(=O)NC2CCCCC2)c2nsnc12,-27%,16µM*,-11%,24,0%
COc1ccccc1N1CCN(C(=O)c2cc(-c3ccc4c(c3)OCO4)on2)CC1,-29%,?,?,-25,-2%
COc1ccc(N2CCN(C3CC(=O)NC3=O)CC2)cc1 (configuration not stated),.,7%,1%,3,-2%
CS(=O)(=O)N1CCN(c2ccccc2NC(=S)NC(=O)c2cccs2)CC1,.,0.45µM*,?,.,.
O=C1NCCCc2c1oc1ccc(O)cc21,-19%,8.9µM*,?,-5,-2%
COc1ccc(CN2C(=O)NC3(CCCCCC3)C2=O)cc1F,-3%,-9%,?,-3,-6%
CC(=O)N1CCC(N(Cc2ccc(C)o2)C(=O)Nc2ccc(C)cc2)CC1,.,.,13%[46 µM],.,.
CC(=O)Nc1ccc(S(=O)(=O)Oc2cccc(/C=N/N=C3/NC(=O)C(CC(=O)O)S3)c2)cc1 (configuration not stated),.,7.5µM*,.,.,.
CCCC(=O)Nc1sc(C)c(C)c1C#N,.,?,14%[46 µM],.,.
Cc1ccc(Cn2c(CN(C)Cc3ccccc3)nc3c2c(=O)n(C)c(=O)n3C)cc1,-8%,7.1µM*,13%,-11,7%
CC1=NN(C(N)=S)C(=O)C1N=Nc1cccc2ccccc12 (configuration not stated),.,14µM*,?,.,.
CCCCOCCOCCSC#N,-7%,-4%,.,.,-4%
O=C(Nc1ccccc1)C1=C[C@@H](c2ccccc2)C[C@@H](OCc2ccc(CO)cc2)O1,.,-2%,.,.,.
NNC(=O)c1cccc(COc2ccc3c(c2)CCC3)c1,20µM*,6%,?,-7,-4%
COc1ccc(S(=O)(=O)N2Cc3ccccc3CC2C(=O)Nc2nccs2)cc1 (configuration not stated),-14%,5µM*,-14%,24,0%
CCC(=O)OCCNc1cc(Sc2nc3ccccc3[nH]2)c2nonc2c1[N+](=O)[O-],7.1µM*,-20%,?,31,-24%
CCC(CC(C)(C)O)C(=O)NNC(=S)Nc1ccccc1 (configuration not stated),.,25µM*,.,.,.
COCCn1c(=O)c(-c2ccccc2)nc2cnc(Oc3ccccc3)nc21,?,?,.,.,-3%
CC(C)C(C(=O)Nc1ccc2c(c1)OCCOCCOCCOCCO2)N1C(=O)c2ccccc2C1=O (configuration not stated),.,7%,.,.,.
O=C(Cc1ccc(F)cc1)N1CCN=C1SCc1ccc([N+](=O)[O-])cc1,-10%,8%,?,33,-1%
CSc1nc(=NC(C)=O)ss1,?,1.8µM*,13%,51,-4%
CCn1c(/C(C#N)=N/O)nc2ccccc21,35µM*,20µM*,7%,?,-5%
SMILES,HPGD block,ALDH1A1 inh,LMNA splice mod,PNC inhibitor,12-hLO inh
CCOC(=O)c1c(NC(=O)CSc2nnc(-c3ccc(C)cc3)o2)sc(C(C)=O)c1C,-10%,2%,20%,-23,9%
S=C(NCCc1ccccc1)Nc1ccccn1,-5%,3.2µM*,7%,11,?
Cc1ccc2c(c1)Sc1ccccc1CC2=O,25µM*,18µM*,30%,35,-4%
Cc1ccc(-n2ncc3c(NCC4CCCO4)ncnc32)c(C)c1 (configuration not stated),2.2µM*,-11%,-13%,38,-1%
NCCC[C@@H](CC(=O)N[C@@H]1CCCC[C@H]1C(=O)N[C@H](CC(=O)N[C@@H](CCC(=O)O)CC(=O)O)Cc1c[nH]c2ccccc12)NC(=O)C[C@H](CO)NC(=O)[C@@H]1CCCC[C@H]1N,-10%,?,.,.,-2%
CN(CCOC(=O)c1cccc(Br)c1)C(C)(C)C,-16%,-11%,6%,?,6%
COc1cccc(C(=O)N2CCOCC2)c1OC,.,1%,.,.,.
CC(=O)c1ccc(N2C(=O)Nc3ccccc3S2(=O)=O)cc1,.,.,-11%[46 µM],.,.
O=C1c2ccccc2C(=O)C12OC2c1ccc(Cl)cc1Cl (configuration not stated),-18%,25µM*,8%,-24,1%
COc1ccc(C(=O)On2c(-c3ccc(Br)cc3)nc3ccccc3c2=O)cc1,-11%,?,?,-6,-6%
Oc1ccc(N2CCN(C(=S)NCCc3ccccc3)CC2)cc1,-13%,11µM*,?,1,-10%
Cc1c(C(=O)N(C)C)sc2c1c(=O)n(-c1ccc(Cl)c(Cl)c1)c(=O)n2CC(=O)Nc1ccc(Br)cc1F,.,.,1%[46 µM],.,.
COc1cc(/C=C2\SC(=S)N(CCC(=O)Nc3ccccc3)C2=O)cc(OC)c1OC,.,-3%,.,.,.
COc1ccc(Cl)cc1NC(=O)C1CCCN(S(=O)(=O)c2cccc3nonc23)C1 (configuration not stated),-18%,-5%,-10%,-100*,2%
CNc1ccccc(C(=O)/C=C/c2ccccc2OC)c1=O,13µM*,10µM*,6%,52,-8%
Cc1ccc(C2CCN(C(=O)c3cnn(-c4ccc(C)c(C)c4)c3C3CCN(C(=O)OC(C)(C)C)CC3)C2)cc1 (configuration not stated),.,.,-29%[46 µM],.,.
NNC(=O)c1nc[nH]c1C(=O)Nc1ccccn1,.,22µM*,-25%[46 µM],.,.
CS(=O)(=O)N(CC(=O)Nc1ccc(Br)cc1)c1ccccc1Br,.,.,-2%[46 µM],.,.
Cc1nn(CCCC(=O)Nc2sc3c(c2C#N)CCC3)c(C)c1[N+](=O)[O-],22µM*,2.5µM*,6%,3,-3%
CCCN(C(=O)c1ccco1)c1nnc(-c2ccccc2C)s1,.,8.9µM*,.,.,.
COc1ccc(NC(=O)CSc2nc3c(c(=O)n2-c2ccc(F)cc2)SCC3)cc1,-5%,?,-5%,?,0%
Cc1nn(-c2ccccc2)c(C)c1NC(=O)COc1ccc2ccccc2c1,.,-8%,?,-27,-14%
Cc1cc2c(cc1S(=O)(=O)C(C)CC(=O)NC1CCC(C)CC1)OCC(=O)N2 (configuration not stated),.,.,15%[46 µM],.,.
[C-]#[N+]c1cc(-c2ccncc2)c(C)[nH]c1=O,.,-9%,.,.,.
COCCCNC(=O)c1cccc(OC)c1OC,7.1µM*,2%,2%,?,-2%
CCC(NC(=O)Nc1ccc(O)cc1)(C(F)(F)F)C(F)(F)F,-8%,9%,-3%,1,-16%
